# Experimental data: the supplement of paper PMC9950053
# Counter-ions that a name gives are not always drawn.
# Tested on: Danio rerio larvae (5 dpf)
# Test: excitability (activity period 17 minus period 16, 1-s interval sound) minus DMSO control (percentage points); higher = more acoustic excitability than DMSO larvae
# Conditions: 10 µM; exposure time: 3 h pre-incubation + 3 h imaging
# Description: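 Wild-type 5 dpf zebrafish larvae (n=48 per drug, 96-well plates, 28.5 °C) were exposed to Tocris FDA-approved library compounds at 10 µM (0.1% DMSO) for 3 h before and 3 h during imaging. Images were taken every 6 s during visual (moving coloured lines) and acoustic stimuli, and larvae were tracked with the DeepLabCut-based Z-LaP Tracker. Each behavioural measure is the treated-group mean minus the DMSO vehicle control mean (n=844), in percentage points. This mapping covers compounds with 4-character plate codes.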
row,Compound,excitability
1,CC(C)CN(C[C@@H](O)[C@H](Cc1ccccc1)NC(=O)O[C@H]1CO[C@H]2OCC[C@H]21)S(=O)(=O)c1ccc(N)cc1 [Darunavir],-0.913
2,CCOC(=O)C1=C(C)NC(C)=C(C(=O)OC)C1c1cccc(Cl)c1Cl (stereo not given) [Felodipine],-10.3
3,Nc1nc2c(ncn2COCCO)c(=O)[nH]1 [Acyclovir],3.35
4,CC(C)(C)NC(=O)[C@@H]1C[C@@H]2CCCC[C@@H]2CN1C[C@@H](O)[C@H](Cc1ccccc1)NC(=O)[C@H](CC(N)=O)NC(=O)c1ccc2ccccc2n1 [Saquinavir mesylate],7.09
5,COc1cc2nc(N3CCN(C(=O)c4ccco4)CC3)nc(N)c2cc1OC [Prazosin hydrochloride],16.4
6,CC(CCc1ccc(O)cc1)NCCc1ccc(O)c(O)c1 (stereo not given) [Dobutamine hydrochloride],9.03
7,C=C1[C@H](CO)[C@@H](O)C[C@@H]1n1cnc2c(=O)[nH]c(N)nc21 [Entecavir],-0.589
8,CC/C(=C(\c1ccccc1)c1ccc(OCCN(C)C)cc1)c1ccccc1 [Tamoxifen citrate],4.81
9,Nc1ccn([C@@H]2O[C@H](CO)[C@@H](O)C2(F)F)c(=O)n1 [Gemcitabine hydrochloride],1.87
10,COc1cc2nc(N3CCN(C(=O)C4COc5ccccc5O4)CC3)nc(N)c2cc1OC (stereo not given) [Doxazosin mesylate],21.8
11,CCCCC1=NC2(CCCC2)C(=O)N1Cc1ccc(-c2ccccc2-c2nnn[nH]2)cc1 [Irbesartan],-0.258
12,CC(=O)NC[C@H]1CN(c2ccc(N3CCOCC3)c(F)c2)C(=O)O1 [Linezolid],6.87
13,CC(C)[C@H]1CC[C@H](C(=O)N[C@H](Cc2ccccc2)C(=O)O)CC1 [Nateglinide],2.5
14,CC(C)n1c(/C=C/C(O)CC(O)CC(=O)O)c(-c2ccc(F)cc2)c2ccccc21 (stereo not given) [Fluvastatin sodium],3.75
15,COc1ccccc1OCCNCC(O)COc1cccc2[nH]c3ccccc3c12 (stereo not given) [Carvedilol],22.5
16,OCCN(CCO)c1nc(N2CCCCC2)c2nc(N(CCO)CCO)nc(N3CCCCC3)c2n1 [Dipyridamole],-2.85
17,Nc1cc(N2CCCCC2)nc(N)[n+]1[O-] [Minoxidil],0.502
18,CC(=O)Oc1ccccc1C(=O)O [Aspirin],10.3
19,C[C@]12CCC(=O)C=C1CC[C@@H]1[C@@H]2[C@@H](O)C[C@@]2(C)[C@H]1CC[C@]2(O)C(=O)CO [Hydrocortisone],3.96
20,Nc1nc(Cl)nc2c1ncn2[C@@H]1O[C@H](CO)[C@@H](O)[C@@H]1F [Clofarabine],4.52

row,Compound,excitability
1,CCOC(=O)C1=C(COCCN)NC(C)=C(C(=O)OC)C1c1ccccc1Cl (stereo not given) [Amlodipine besylate],1.82
2,COc1ccc(Cl)cc1C(=O)NCCc1ccc(S(=O)(=O)NC(=O)NC2CCCCC2)cc1 [Glibenclamide],2.33
3,CN/C(=N\CCSCc1nc[nH]c1C)NC#N [Cimetidine],-2.33
4,Cc1cccc(CN2CCN(C(c3ccccc3)c3ccc(Cl)cc3)CC2)c1 (stereo not given) [Meclizine dihydrochloride],8.17
5,Cc1ccccc1C(=O)Nc1ccc(C(=O)N2CCCC(O)c3cc(Cl)ccc32)c(C)c1 (stereo not given) [Tolvaptan],8.2
6,COc1c(C)c2c(c(O)c1C/C=C(\C)CCC(=O)O)C(=O)OC2 [Mycophenolic acid],1.48
7,O=C(O)CCCc1ccccc1 [Sodium 4-Phenylbutyrate],2.71
8,CC#C[C@]1(O)CC[C@H]2[C@@H]3CCC4=CC(=O)CCC4=C3[C@@H](c3ccc(N(C)C)cc3)C[C@@]21C [Mifepristone],5.63
9,C/C(O)=C(\C#N)C(=O)Nc1ccc(C(F)(F)F)cc1 [Teriflunomide],9.34
10,CC(=O)S[C@@H]1CC2=CC(=O)CC[C@]2(C)[C@H]2CC[C@@]3(C)[C@@H](CC[C@@]34CCC(=O)O4)[C@H]12 [Spironolactone],3.91
11,CN1CCN(CCCN2c3ccccc3Sc3ccc(Cl)cc32)CC1 [Prochlorperazine dimaleate],27.2
12,NS(=O)(=O)Cc1noc2ccccc12 [Zonisamide],4.75
13,CN1CC[C@@H](NC(=O)Nc2ccc(C#N)cc2)C[C@@H]1c1nc2ccccc2[nH]1,6.95
14,CCOc1ccccc1OCCN[C@H](C)Cc1ccc(OC)c(S(N)(=O)=O)c1 [Tamsulosin hydrochloride],16.7
15,N[C@@H]1[C@H]2CN(c3nc4c(cc3F)c(=O)c(C(=O)O)cn4-c3ccc(F)cc3F)C[C@@H]12 [Trovafloxacin mesylate],12.2
16,CN(C)CCc1c[nH]c2ccc(Cn3cncn3)cc12 [Rizatriptan benzoate],-0.877
17,O=C(c1ccc(OCCN2CCCCC2)cc1)c1c(-c2ccc(O)cc2)sc2cc(O)ccc12 [Raloxifene hydrochloride],9.77
18,CN(CCOc1ccc(NS(C)(=O)=O)cc1)CCc1ccc(NS(C)(=O)=O)cc1 [Dofetilide],6.73
19,COc1c(C)c2c(c(O)c1C/C=C(\C)CCC(=O)OCCN1CCOCC1)C(=O)OC2 [Mycophenolate mofetil],4.14
20,COc1cccc2c1C(=O)c1c(O)c3c(c(O)c1C2=O)C[C@@](O)(C(=O)CO)C[C@@H]3O[C@H]1C[C@H](N)[C@H](O)[C@H](C)O1 [Doxorubicin hydrochloride],15.5
